# Assay results reported in PubChem BioAssay (EPA / NIEHS).
# Where a structure was tested more than once in an assay, its records may differ in their call. The source made the active and inactive calls. Rule for the calls: active = hit-call score of the fitted dose curve at least 0.9, where 1 is the maximum; inactive = score below 0.9.
# Tests used:
# Decorin, DCN (gene 1634) = assay: BSK_MyoF_Decorin: BioMAP Diversity Plus: MyoF Assay for Decorin Biomarker Activity (AID 2284265); settings: primary human lung fibroblasts
# Outline: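 Compound is added to lung fibroblast cultures; cells incubate 24 h; decorin is then measured by ELISA; the response is analysed upward against DMSO controls.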
# [1] = BSK_MyoF_SRB: Viability Assessment in the BioMAP Diversity Plus: MyoF Assay (AID 2284267); settings: primary human lung fibroblasts;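 note: total protein by SRB absorbance in parallel cultures as cytotoxicity measure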
# Outline: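 Read-out is SRB absorbance at 560 nm, reflecting total protein in parallel lung fibroblast cultures harvested 24 h after compound addition. Cells were TCA-fixed (10%) and stained with 0.1% SRB; activity is referenced to DMSO.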
# [2] = read-out: Matrix Metallopeptidase 1 (MMP1), MMP1 (gene 4312); assay: BSK_MyoF_MMP1: BioMAP Diversity Plus: MyoF Assay for Matrix Metallopeptidase 1 (MMP1) Biomarker Activity (AID 2284268); settings: primary human lung fibroblasts
# Outline: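 Lung fibroblast cultures were dosed with test chemicals and, after 24 h, MMP1 levels were measured by ELISA; responses were referenced to DMSO and analysed for increases.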
# [3] = read-out: TIMP metallopeptidase inhibitor 1 (TIMP1), TIMP1 (gene 7076); assay: BSK_MyoF_TIMP1: BioMAP Diversity Plus: MyoF Assay for TIMP metallopeptidase inhibitor 1 (TIMP1) Biomarker Activity (AID 2284269); settings: primary human lung fibroblasts
# Outline: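 Fibroblasts from human lung are dosed with chemical, cultured 24 h, and assayed for TIMP-1 by ELISA. Increases over the DMSO baseline are scored, with SRB total-protein staining run in parallel for cytotoxicity.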
# [4] = read-out: Eotaxin 3, CCL26 (gene 10344); assay: BSK_BF4T_Eotaxin3: BioMAP Diversity Plus: BF4T Assay for Eotaxin 3 Biomarker Activity (AID 2284258); settings: primary human bronchial epithelial cells with fibroblasts
# Outline: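 Co-culture of human bronchial epithelial cells and dermal fibroblasts, exposed to chemicals for 24 h versus DMSO. Eotaxin-3 quantified by ELISA; cytotoxicity checked in parallel cultures by sulforhodamine B total-protein staining.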
# [5] = read-out: Monocyte Chemoattractant Protein-1 (MCP1), CCL2 (gene 6347); assay: BSK_BF4T_MCP1: BioMAP Diversity Plus: BF4T Assay for Monocyte Chemoattractant Protein-1 (MCP1) Biomarker Activity (AID 2284259); settings: primary human bronchial epithelial cells with fibroblasts
# Outline: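 Co-culture of bronchial epithelial cells and dermal fibroblasts dosed with chemical; MCP-1 measured by ELISA 24 h later. Activity fitted in positive direction versus DMSO; cytotoxicity checked by SRB staining in parallel cultures.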
# [6] = read-out: Intercellular Adhesion Molecule 1 (ICAM1), ICAM1 (gene 3383); assay: BSK_BF4T_ICAM1: BioMAP Diversity Plus: BF4T Assay for Intercellular Adhesion Molecule 1 (ICAM1) Biomarker Activity (AID 2284260); settings: primary human bronchial epithelial cells with fibroblasts
# Outline: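 Co-culture of human bronchial epithelial cells and dermal fibroblasts exposed 24 h to chemical; cell-surface ICAM-1 quantified by ELISA. Parallel SRB total-protein staining assessed cytotoxicity; activity fitted relative to DMSO.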
# CD90, THY1 (gene 7070) = assay: BSK_BF4T_CD90: BioMAP Diversity Plus: BF4T Assay for CD90 Biomarker Activity (AID 2284262); settings: primary human bronchial epithelial cells with fibroblasts
# Outline: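 Co-culture of human bronchial epithelial cells and dermal fibroblasts, 24 h compound exposure. Cell-surface CD90 measured by ELISA relative to DMSO; parallel SRB total-protein staining for cytotoxicity.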
# [7] = read-out: Interleukin-8 (IL8), CXCL8 (gene 3576); assay: BSK_BF4T_IL8: BioMAP Diversity Plus: BF4T Assay for Interleukin-8 (IL8) Biomarker Activity (AID 2284263); settings: primary human bronchial epithelial cells with fibroblasts
# Outline: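 Human bronchial epithelial cells with dermal fibroblasts co-culture; IL-8 measured by ELISA 24 hours after dosing, fitted vs DMSO. Cytotoxicity tracked in parallel cultures by SRB total-protein staining.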
# [8] = read-out: Interleukin-1 alpha (IL1a), IL1A (gene 3552); assay: BSK_BF4T_IL1a: BioMAP Diversity Plus: BF4T Assay for Interleukin-1 alpha (IL1a) Biomarker Activity (AID 2284264); settings: primary human bronchial epithelial cells with fibroblasts
# Outline: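 Human bronchial epithelial cells co-cultured with dermal fibroblasts, dosed and read at 24 h. Secreted/surface IL-1α quantified by ELISA; gain-of-signal fitted relative to DMSO baseline. Parallel SRB total-protein staining tracked cytotoxicity.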
# KRT18 (gene 3875) = assay: BSK_BF4T_Keratin818: BioMAP Diversity Plus: BF4T Assay for Keratin 818 Biomarker Activity (AID 2284266); settings: primary human bronchial epithelial cells with fibroblasts
# Outline: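 Co-culture of human bronchial epithelial cells and dermal fibroblasts, chemical exposure 24 h. Keratin 8/18 measured by ELISA; positive-direction fit vs DMSO. SRB total protein run in parallel cultures for cytotoxicity.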
# [9] = read-out: Matrix Metallopeptidase 1 (MMP1), MMP1 (gene 4312); assay: BSK_BF4T_MMP1: BioMAP Diversity Plus: BF4T Assay for Matrix Metallopeptidase 1 (MMP1) Biomarker Activity (AID 2284270); settings: primary human bronchial epithelial cells with fibroblasts
# Outline: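 Co-culture of human bronchial epithelial cells and dermal fibroblasts; MMP-1 levels measured by ELISA 24 hours after chemical dosing, relative to DMSO. Cytotoxicity checked in parallel cultures by SRB total-protein staining.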
# [10] = read-out: Matrix Metallopeptidase 3 (MMP3), MMP3 (gene 4314); assay: BSK_BF4T_MMP3: BioMAP Diversity Plus: BF4T Assay for Matrix Metallopeptidase 3 (MMP3) Biomarker Activity (AID 2284271); settings: primary human bronchial epithelial cells with fibroblasts
# Outline: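 Co-culture of human bronchial epithelial cells and dermal fibroblasts dosed 24 h; MMP-3 measured by ELISA, positive-direction fit versus DMSO. Cytotoxicity tracked by SRB total-protein staining (560 nm) in parallel cultures.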
# [11] = read-out: Tissue plasminogen activator (tPA), PLAT (gene 5327); assay: BSK_BF4T_tPA: BioMAP Diversity Plus: BF4T Assay for Tissue plasminogen activator (tPA) Biomarker Activity (AID 2284272); settings: primary human bronchial epithelial cells with fibroblasts
# Outline: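 tPA level quantified by ELISA at 24 h post-treatment in bronchial epithelial/dermal fibroblast co-cultures, gain of signal scored against DMSO baseline. Parallel cultures stained with 0.1% SRB (560 nm) to flag overt cytotoxicity.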
# [12] = read-out: Plasminogen Activator Inhibitor-1 (PAI1), SERPINE1 (gene 5054); assay: BSK_BF4T_PAI1: BioMAP Diversity Plus: BF4T Assay for Plasminogen Activator Inhibitor-1 (PAI1) Biomarker Activity (AID 2284273); settings: primary human bronchial epithelial cells with fibroblasts
# Outline: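 Co-culture of human bronchial epithelial cells and dermal fibroblasts exposed to compound for 24 h. PAI-1 measured by ELISA; activity fitted in positive direction versus DMSO. Parallel SRB staining assessed overt cytotoxicity.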
# [13] = BSK_BF4T_SRB: Viability Assessment in the BioMAP Diversity Plus: BF4T Assay (AID 2284274); settings: primary human bronchial epithelial cells with fibroblasts
# Outline: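 Co-culture of human bronchial epithelial cells and dermal fibroblasts (BioMAP BF4T) exposed 24 h. Total protein by sulforhodamine B staining (0.1% SRB after 10% TCA fixation, 560 nm) in parallel cultures; fitted vs DMSO.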
# [14] = read-out: urokinase Plasminogen Activator (uPA), PLAU (gene 5328); assay: BSK_BF4T_uPA: BioMAP Diversity Plus: BF4T Assay for urokinase Plasminogen Activator (uPA) Biomarker Activity (AID 2284275); settings: primary human bronchial epithelial cells with fibroblasts
# Outline: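 Co-culture of human bronchial epithelial cells and dermal fibroblasts; uPA quantified by ELISA 24 hours after dosing, fitted relative to DMSO. Parallel SRB total-protein staining assessed overt cytotoxicity.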
# [15] = read-out: Matrix Metallopeptidase 9 (MMP9), MMP9 (gene 4318); assay: BSK_BF4T_MMP9: BioMAP Diversity Plus: BF4T Assay for Matrix Metallopeptidase 9 (MMP9) Biomarker Activity (AID 2284276); settings: primary human bronchial epithelial cells with fibroblasts
# Outline: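 Co-culture of human bronchial epithelial cells and dermal fibroblasts dosed for 24 h; MMP-9 quantified by ELISA and fitted upward versus DMSO. Cytotoxicity monitored in parallel cultures by SRB total-protein staining at the biomarker time point.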
# [16] = read-out: Interleukin-8 (IL8), CXCL8 (gene 3576); assay: BSK_IMphg_IL8: BioMAP Diversity Plus: IMphg Assay for Interleukin-8 (IL8) Biomarker Activity (AID 2284277); settings: primary human endothelial cells with macrophages
# Outline: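 Co-culture of human venular endothelial cells and macrophages exposed to chemicals for 24 h; IL-8 quantified by ELISA and compared against the DMSO baseline, with SRB total-protein staining in parallel cultures for cytotoxicity.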
# [17] = read-out: Intercellular Adhesion Molecule 1 (ICAM1), ICAM1 (gene 3383); assay: BSK_BE3C_ICAM1: BioMAP Diversity Plus: BE3C Assay for Intercellular Adhesion Molecule 1 (ICAM1) Biomarker Activity (AID 2284278); settings: primary human bronchial epithelial cells
# Outline: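 Human primary bronchial epithelial cultures; compound added; 24 h incubation; cell-surface ICAM-1 measured by ELISA; signal increase fitted relative to DMSO negative control.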
compound,measurement,setting,value
O=C(OC1CCCCC1)c1ccccc1C(=O)OC1CCCCC1,outcome,"Decorin, DCN (gene 1634)",inactive
same,AC50,[1],13.3 µM (active)
same,AC50,[2],5.69 µM (active)
same,AC50,[3],25.7 µM (active)
CCOP(=S)(OCC)Oc1ccc(S(C)=O)cc1 (stereo not drawn),outcome,"Decorin, DCN (gene 1634)",inactive
same,outcome,[1],inactive
same,outcome,[2],inactive
same,outcome,[3],inactive
COP(=S)(OC)Oc1ccc(Sc2ccc(OP(=S)(OC)OC)cc2)cc1,outcome,"Decorin, DCN (gene 1634)",inactive
same,outcome,[1],inactive
same,AC50,[2],7.48 µM (active)
same,outcome,[3],inactive
Oc1ccc(-c2ccccc2)cc1,outcome,"Decorin, DCN (gene 1634)",inactive
same,outcome,[1],inactive
same,outcome,[2],inactive
same,outcome,[3],inactive
COc1cc(OC)nc(NC(=O)NS(=O)(=O)c2ncccc2C(=O)N(C)C)n1,outcome,"Decorin, DCN (gene 1634)",inactive
same,outcome,[1],inactive
same,outcome,[2],inactive
same,outcome,[3],inactive
CC(=O)C(Cl)C(=O)N(C)C (stereo not drawn),outcome,"Decorin, DCN (gene 1634)",inactive
same,outcome,[1],inactive
same,outcome,[2],inactive
same,outcome,[3],inactive
COC(=O)c1sccc1S(=O)(=O)NC(=O)Nc1nc(C)nc(OC)n1,outcome,"Decorin, DCN (gene 1634)",inactive
same,outcome,[1],inactive
same,outcome,[2],inactive
same,outcome,[3],inactive
BrCCBr,outcome,"Decorin, DCN (gene 1634)",inactive
same,outcome,[1],inactive
same,outcome,[2],inactive
same,outcome,[3],inactive
Nc1ccc(-c2ccc(N)c(Cl)c2)cc1Cl,outcome,"Decorin, DCN (gene 1634)",inactive
same,AC50,[1],24.9 µM (active)
same,AC50,[2],7.38 µM (active)
same,outcome,[3],inactive
Nc1cccc2ccccc12,outcome,"Decorin, DCN (gene 1634)",inactive
same,outcome,[1],inactive
same,AC50,[2],20 µM (active)
same,outcome,[3],inactive
O=C(O)C(F)(F)C(F)(F)C(F)(F)C(F)(F)C(F)(F)C(F)(F)F,outcome,[4],inactive
same,outcome,[5],inactive
same,outcome,[6],inactive
same,outcome,"CD90, THY1 (gene 7070)",inactive
same,outcome,[7],inactive
same,outcome,[8],inactive
same,outcome,"Decorin, DCN (gene 1634)",inactive
same,outcome,KRT18 (gene 3875),inactive
same,outcome,[1],inactive
same,outcome,[2],inactive
same,outcome,[3],inactive
same,outcome,[9],inactive
same,outcome,[10],inactive
same,outcome,[11],inactive
same,outcome,[12],inactive
same,outcome,[13],inactive
same,outcome,[14],inactive
same,AC50,[15],24.6 µM (active)
same,outcome,[15],inactive
same,AC50,[16],40.5 µM (active)
same,outcome,[16],inactive
same,outcome,[17],inactive
Oc1c(I)cc(I)cc1I,outcome,"Decorin, DCN (gene 1634)",inactive
same,AC50,[1],18.2 µM (active)
same,AC50,[2],5.11 µM (active)
same,outcome,[3],inactive
CC(C)c1ccc(CO)cc1,outcome,"Decorin, DCN (gene 1634)",inactive
same,outcome,[1],inactive
same,outcome,[2],inactive
same,outcome,[3],inactive
O=Cc1cccc(Oc2ccccc2)c1,outcome,"Decorin, DCN (gene 1634)",inactive
same,outcome,[1],inactive
same,outcome,[2],inactive
same,outcome,[3],inactive
CC(C)CCCCCCOC(=O)c1ccccc1C(=O)OCCCCCCC(C)C,outcome,"Decorin, DCN (gene 1634)",inactive
same,outcome,[1],inactive
same,outcome,[2],inactive
same,outcome,[3],inactive
O=C(O)CCC(F)(C(F)(F)F)C(F)(F)F,outcome,[4],inactive
same,outcome,[5],inactive
same,outcome,[6],inactive
same,outcome,"CD90, THY1 (gene 7070)",inactive
same,outcome,[7],inactive
same,outcome,[8],inactive
same,outcome,"Decorin, DCN (gene 1634)",inactive
same,outcome,KRT18 (gene 3875),inactive
same,outcome,[1],inactive
same,outcome,[2],inactive
same,outcome,[3],inactive
same,outcome,[9],inactive
same,outcome,[10],inactive
same,outcome,[11],inactive
same,outcome,[12],inactive
same,outcome,[13],inactive
same,outcome,[14],inactive
same,outcome,[15],inactive
same,outcome,[16],inactive
same,outcome,[17],inactive
